In the emibetuzumab library of Makowski et al. (2022):
The list shows a part of the results. The hit rate among all sequences tested is not known here.

B1: VH:VL chains; a variant is named by its letters at X, in order (parent)
chain 1: QVQLVQSGAEVKKPGASVKVSCKASGYTFTDYXMHWVRQAPGQGLEWMGXVNPNXXXTTYNQKFEGRVTMTTDTSTSTAYMELRSLRSDDTAVYYCARXNXLDXWGQGTTVTVSS
chain 2: DIQMTQSPSSLSASVGDRVTITCSVSSSVSSIYLHWYQQKPGKAPKLLIYSTSNLASGVPSRFSGSGSGTDFTLTISSLQPEDFATYYCQVYSGYPLTFGGGTKVEIK

Variants of: B1
Test: yeast display scFab, FACS + sequencing
Conditions: with MET
How it was run: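 For FACS, yeast displaying a heavy-chain CDR mutant scFab library were labelled with 1 nM HGFR-Fc and anti-Myc (PBSB, 1% milk, 3 h, room temperature), and the top 50% antigen-positive cells were gated. Input and round-3 sorted populations were deep sequenced in two replicates. The binding call was positive for sequences occurring in both antigen-positive samples and negative for sequences occurring only in input.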

Variant	antigen binding call
FGAAAVGD	no binding
YKAKGSAV	binds
YRAKGSAV	binds
YRARGSAV	binds
YRAKGAAV	binds
YKEEDDAV	no binding
YKTRDDAV	no binding
VEERDAVA	no binding
VEGTSDGD	no binding
VAGTGDVA	no binding
YTKKTFSY	no binding
YRGEAFLY	no binding
YRGRASLY	binds
YGGRADVY	no binding
YRARSSLY	binds
YRGRSSLY	binds
VKGRADLY	no binding
VAATGVSD	no binding
SGEGNSWA	no binding
FKTKDSVV	no binding
FRRGSSVV	binds
YKGAGDVV	no binding

Variant	antigen binding call
DARGGAVV	no binding
VKREASVV	no binding
YRGRASVV	binds
YAGRADVV	no binding
YKRGGAVV	binds
YKRGSSVV	binds
DGGENDVF	no binding
DTTKGDVA	no binding
DAARGDVV	no binding
VRGRSDWV	no binding
YRRGSSVV	binds
VRGRDDVV	no binding
VRAEASVV	no binding
VRRGSSVV	binds
VRGRSSVV	binds
VATGDDWV	no binding
SKGRSDVS	no binding
DRAGDAVD	no binding
DRAGDAVS	no binding
YRAGTAVD	binds
YRAGTAVS	binds
SAARDFWV	no binding

Variant	antigen binding call
DKEGGDLA	no binding
YRKGASVD	binds
YRKGSSVD	binds
ATGGDDGF	no binding
DTTGSDWA	no binding
SERRSSAF	no binding
DERRSSAF	no binding
YERRSSAF	binds
YRRGGAAF	binds
YRKGASAF	binds
VRRRGSAF	binds
DGGRGDAF	no binding
DGTGGSGA chain 1 R67H	no binding
VRRRGSLF	binds
YRRRGAAF	binds
FRRRDAAF	no binding
YRRRGSAF	binds
DKGEGDGA	no binding
SKAGSDVA	no binding
YRGRSAWF	binds
FRGRGAWF	binds
YRGRGFWF	binds

Variant	antigen binding call
YKGRGFWA	no binding
DRGRDAWF	no binding
YRTRGAWF	binds
FRTGSAWF	no binding
YAGGDDAA	no binding
VEAGTAVA	no binding
YAGRGDVF	no binding
YEGTGAVF	no binding
YRGRGAVF	binds
YRGRGAWF	binds
VAREDDWA	no binding
YTRGASLD	no binding
AATTDSVD	binds
VARGGSVD	no binding
YTKTSSVD	no binding
VATTDSVD	no binding
VKRGSFVD	no binding
YKRGSSVD	binds
YTEEAAVD	binds
DATTDSVD	no binding
VKRGSSVD	binds
YTRKSSVD	no binding

Variant	antigen binding call
DAGGGDWD	no binding
DAGGADVY	no binding
YATAADWD	no binding
ATRTDDVF	no binding
DEGEDAGA	no binding
SEEGSDAS	no binding
YKRGSFVD	no binding
YKTGDSVD	binds
YKRGSAVD	binds
YARGTAVD	no binding
YKRRDSVD	binds
DGGTNSSA	no binding
DEGGTALA	no binding
SEGTGSGD	no binding
FGGEGDGA	no binding
YKTGDSWV	no binding
YKRGGSWD	binds
YKRGSSWD	binds
VKRATSWD	no binding
YKTGSSWD	binds
